Measured values as given in PubChem BioAssay (NCI).
Compounds without any hit were thinned out: in the full panel of roughly 83,000, 20% have a hit.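 Single-dose data. Exposure time 48 hours. Values below 10 considered active.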 Unmarked numbers belong to inactive results. Calls of active or inactive are those of the source.

Key:
Experiment in all cases: NCI-60 one-dose screen, 48 h (100 = growth as untreated, 0 = no growth, -100 = all killed)
Settings in all cases: 10 µM unless noted
[1] = tested on: SR leukemia
[2] = tested on: RPMI-8226 leukemia
[3] = tested on: OVCAR-5 ovarian
[4] = tested on: OVCAR-4 ovarian
[5] = tested on: SK-OV-3 ovarian
[6] = tested on: IGROV1 ovarian
[7] = tested on: OVCAR-3 ovarian
[8] = tested on: HS 578T breast
[9] = tested on: NCI/ADR-RES ovarian
[10] = tested on: T-47D breast
[11] = tested on: BT-549 breast
[12] = tested on: MDA-MB-435 melanoma
[13] = tested on: SW-620 colon
[14] = tested on: MCF7 breast
[15] = tested on: HCT-116 colon
[16] = tested on: HCC-2998 colon
[17] = tested on: KM12 colon
[18] = tested on: OVCAR-8 ovarian

Row | SMILES | growth [1] | growth [2] | growth [3] | growth [4] | growth [5] | growth [6] | growth [7] | growth [8] | growth [9] | growth [10] | growth [11] | growth [12] | growth [13] | growth [14] | growth [15] | growth [16] | growth [17] | growth [18]
1 | CNC=O | 92.4% | 103% | 87.7% | 115% | 105% | 95% | 109% | 2.14% (active) | 59.5% | 98.3% | 168% | 96.9% | 93.5% | 99.3% | 95.8% | 174% | 95.5% | 
2 | CSc1ccc(Cl)c(C(=O)Nc2sccc2C(N)=O)c1 | 104% | 95.3% | 98.2% | 83.5% | 115% | 105% | 100% | 99.4% | 99% |  |  | 110% | 96.5% | 64.8% | 109% | 102% | 99.8% | 
3 | C=C(C=O)[C@@H]1CC=C(C=O)CC1 | -6.52% (active) | -36.6% (active) | -54.5% (active) | 10.5% | 0.713% (active) | -24.5% (active) | -19.7% (active) | 6.33% (active) | 3.97% (active) | -27.7% (active) | -18.9% (active) | -31.4% (active) | -25.7% (active) | -17.3% (active) | 5.92% (active) | -30% (active) | -36.6% (active) | 
4 | COc1ccc(OC)c(C(=O)Nc2cccc(-c3cc(=O)c4ccccc4o3)c2)c1 | 80% |  | 95.4% | 73.3% | 52.6% | 104% | 110% | 68.3% | 80.2% | 85.6% | 88.2% | 96.2% | 96.8% | 92% | 88% | 104% | 92.5% | 63.3%
5 | COc1ccc(/C(C)=C(\c2ccc(Cl)cc2)c2ccc(OCCN3CCCCC3)cc2)cc1F | -25.2% (active) |  | 51.5% | 29.1% | 63% | 46.2% | 51% | 35% | 63% | 47.4% | 60.7% | 37% | 22.1% | 15% | 19.7% | 25.2% | 18.7% | 59.5%
6 | CC1(C)N=C(N)N=C(N)N1c1ccc(Cl)c(Cl)c1 | 39.5% | 48.2% |  | 54.5% | 39.5% | 41.2% | 53% |  |  | 69.8% | 42.9% | 27.4% | 43.1% | 21.4% | 24.9% | 20.8% | 38.8% | 
7 | C=C1C(=O)O[C@H]2[C@H]1CC/C(COC(=O)/C=C\C(=O)NCc1ccc(Cn3c(=O)sn(-c4ccc(C#N)cc4)c3=O)cc1)=C\CC[C@@]1(C)O[C@@H]21 | -37.6% (active) |  | -83.9% (active) | -81.1% (active) | 37.8% | -98.7% (active) | -90.1% (active) | -24.9% (active) | 0.213% (active) | -59.9% (active) | -57.5% (active) | -79.6% (active) | -64% (active) | -51.8% (active) | -55.7% (active) | -79.1% (active) | -71.7% (active) | -10.9% (active)
8 | Clc1ccc(-c2nnc(-c3ccco3)o2)cc1 | 89.7% | 93.8% | 82.4% | 95.4% | 102% | 93.8% | 107% | 107% | 104% | 99.2% | 101% | 89.7% | 99.5% | 95.2% | 87.3% | 94.4% | 106% | 
9 | CC12CC(C#N)CCC1O2 (stereo not given) | 98.9% | 106% | 105% |  | 115% | 99.2% | 117% | 105% | 115% | 116% | 111% | 121% | 97.3% | 97.9% | 108% | 114% | 113% | 
10 | O=C(CC1Sc2ccccc2NC1=O)NNc1ccc(F)cc1 (stereo not given) | 83.5% | 78.7% | 76.3% | 72% | 92.5% | 70.3% | 84.8% | 82.4% | 44.1% | 66.4% | 88.6% | 31% | 106% | 84.7% | 71.6% | 63.7% | 77.4% | 
11 | Nc1c(C(=O)c2ccc(Cl)s2)sc2nc3c(cc12)CCCC3 | 97.3% | 90.9% | 137% | 112% | 90.8% | 104% | 106% | 111% | 101% |  |  | 119% | 106% | 41.3% | 105% | 111% | 96.6% | 
12 | CCOC(=O)c1sc(-c2ccc(OS(=O)(=O)c3ccc(C(C)(C)C)cc3)c(C=O)c2)nc1C | 14.5% |  | 64.3% | 39.2% | 85.5% | 32% | 30% | 52.9% | 32.4% | 31.2% | 53.6% | 57.2% | 19.9% | 33.9% | 15.2% | 52.4% | 17.9% | 38.2%
13 | O=C(O)C1C[C@](O)(c2ccc(F)cc2)[C@@H](c2ccc(F)cc2)O1 (stereo not given in full) | 73.8% |  | 90.8% | 107% | 97.5% | 71.8% | 146% | 124% | 96.5% | 88.2% | 71% | 99.1% | 116% | 97.5% | 100% | 115% | 131% | 95.1%
14 | N[C@@H]1CCC[C@H]1NCCCCN1C(=O)c2cccc3cccc(c23)C1=O | 18.1% | 77.7% | 80.9% | 47.2% | 96.9% | 59.9% | 69.9% | 71.8% | 82.4% | 86.3% | 78.9% | 83.3% | 38% | 70% | 50.3% | 60.1% | 63.5% | 
15 | COc1ccc(/C(C)=C(\c2ccc(Cl)cc2)c2ccc(OCCN3CCCC3)cc2)cc1F | -22.6% (active) |  | 46.6% | 32.3% | 58.6% | 38.1% | 35.2% | 30% | 51.6% | 50.7% | 66.3% | 31.6% | 13.3% | 9.96% (active) | 14.3% | 18.6% | 7.85% (active) | 48.7%
16 | N#Cc1cnn2c(-c3ccc(Cl)cc3)nc(NCCc3ccccc3)nc12 | 83.5% |  | 101% | 85.7% | 74.5% | 83.4% | 99.2% | 99.6% | 90.1% | 50.9% | 100% | 101% | 98.1% | 79.7% | 81.5% | 106% | 88% | 88.8%
17 | COc1ccccc1NC(=O)Nc1ccc(-c2nc3ccccc3o2)cc1 | 69% | 96.7% | 104% | 95.3% |  | 104% | 109% | 99% | 98.4% | 68.1% | 92.3% | 104% | 111% | 99% | 93.7% | 106% | 105% | 
